Reference: the supplement of paper PMC6555819

What was measured:
Test in all cases: PBM binding z-score (relative to random genomic background probes); higher = stronger binding; sequences stand for … in GC…GCGATTGACAGCGTAGAATGAAGG
[1] = tested on: FXR:RXRa (NR concentration 270 nM, RXRa partner concentration 90 nM)
Procedure, shortened: (§1)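 Ligand-free nuclear receptor dimers were bound for 1 h to custom Agilent 4×180K protein-binding microarrays. Detection used antibodies against each partner (one per run). Binding z-scores rest on regression-normalized fluorescence, with random background probes as the reference.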

[2] = tested on: LXRa:RXRa (NR concentration 270 nM, RXRa partner concentration 90 nM)
Procedure, shortened: as §1

[3] = tested on: LXRa homodimer (NR concentration 270 nM)
Procedure, shortened: as §1

[4] = tested on: LXRb:RXRa (NR concentration 270 nM, RXRa partner concentration 90 nM)
Procedure, shortened: as §1

[5] = tested on: LXRb homodimer (NR concentration 270 nM)
Procedure, shortened: as §1

[6] = tested on: PPARa:RXRa (NR concentration 270 nM, RXRa partner concentration 90 nM)
Procedure, shortened: as §1

[7] = tested on: PPARg:RXRa (NR concentration 180 nM, RXRa partner concentration 90 nM)
Procedure, shortened: as §1

[8] = tested on: PPARg:RXRa 270nM:90nM, anti-RXR (NR concentration 270 nM, RXRa partner concentration 90 nM)
Procedure, shortened: as §1

[9] = tested on: PPARg:RXRa 30nM:10nM, anti-RXR (NR concentration 30 nM, RXRa partner concentration 10 nM)
Procedure, shortened: as §1

[10] = tested on: PPARg:RXRa 90nM:30nM, anti-RXR (NR concentration 90 nM, RXRa partner concentration 30 nM)
Procedure, shortened: as §1

[11] = tested on: PPARg:RXRa DBDmut IVT, anti-RXR (DBD mutation: RXRa K156A/R161A, NR concentration 270 nM, RXRa partner concentration 90 nM)
Procedure, shortened: as §1

[12] = tested on: PPARg:RXRa IVT, anti-PPARg (NR concentration 270 nM, RXRa partner concentration 90 nM)
Procedure, shortened: as §1

[13] = tested on: PPARg DBDmut:RXRa IVT, anti-PPARg (DBD mutation: PPARg1 K132A/R137A, NR concentration 270 nM, RXRa partner concentration 90 nM)
Procedure, shortened: as §1

[14] = tested on: PPARg DBDmut IVT, anti-PPARg (DBD mutation: PPARg1 K132A/R137A, NR concentration 270 nM)
Procedure, shortened: as §1

[15] = tested on: PPARg homodimer (NR concentration 180 nM)
Procedure, shortened: as §1

[16] = tested on: PXR:RXRa (NR concentration 270 nM, RXRa partner concentration 90 nM)
Procedure, shortened: as §1

[17] = tested on: PXR homodimer (NR concentration 270 nM)
Procedure, shortened: as §1

[18] = tested on: RARa:RXR (NR concentration 270 nM, RXRa partner concentration 90 nM)
Procedure, shortened: as §1

[19] = tested on: RARa homodimer (NR concentration 270 nM)
Procedure, shortened: as §1

[20] = tested on: RARb:RXRa (NR concentration 270 nM, RXRa partner concentration 90 nM)
Procedure, shortened: as §1

| Sequence | PBM binding z-score [1] | PBM binding z-score [2] | PBM binding z-score [3] | PBM binding z-score [4] | PBM binding z-score [5] | PBM binding z-score [6] | PBM binding z-score [7] | PBM binding z-score [8] | PBM binding z-score [9] | PBM binding z-score [10] | PBM binding z-score [11] | PBM binding z-score [12] | PBM binding z-score [13] | PBM binding z-score [14] | PBM binding z-score [15] | PBM binding z-score [16] | PBM binding z-score [17] | PBM binding z-score [18] | PBM binding z-score [19] | PBM binding z-score [20] |
| --- | --- | --- | --- | --- | --- | --- | --- | --- | --- | --- | --- | --- | --- | --- | --- | --- | --- | --- | --- | --- |
| CAAACTAGGTCACCGGAAGGTCAATGTCCGCATG | 5.97 | 5.52 | 3.83 | 4.64 | 1.09 | 6.05 | 9.44 | 7.81 | 5.6 | 7.57 | 8.58 | 8.99 | 1.98 | 1.35 | 6.39 | 5.65 | 1.15 | 6.94 | 1.41 | 5.25 |
| CTCGAAAGGTCGTGCTCACGTGAGTATACCAAAC | 5.21 | 3.95 | 0.0228 | 3.69 | 0.397 | 5.07 | 2.9 | 3.42 | 0.773 | 2.12 | 0.85 | 1.55 | 0.551 | 0.796 | 1.35 | 2.86 | -0.121 | 3.31 | -0.039 | 3.92 |
| GCGACTGGGGCATCAGCAGGTTACCATTACTTAA | -0.552 | -0.326 | -0.0382 | 0.719 | -1.11 | 0.893 | 0.716 | 0.73 | -0.277 | 0.0982 | 3.98 | 3.38 | -0.628 | -0.712 | 0.00295 | -0.132 | -0.395 | 0.221 | -0.0866 | 0.832 |
| GCGACTGGGGAAAAGCAGGTTACCATAAGGTTGG | -0.282 | -0.412 | -0.496 | 0.0547 | -1.04 | 0.442 | 0.406 | 0.154 | -0.554 | 0.0241 | 0.483 | 0.632 | -0.499 | -1.11 | 0.255 | -0.0375 | -0.35 | 0.407 | -0.675 | -0.16 |
| GCGACTGGGGCATCAGCAAGTTACCATAACTTAA | -0.358 | -0.587 | -0.708 | 0.105 | -0.805 | 0.514 | 0.866 | 1.08 | -0.463 | 0.387 | 3.88 | 2.87 | -1.33 | -0.593 | -0.528 | -0.359 | -0.789 | -0.454 | -0.707 | 0.453 |
| GCTCGGAGGACAAAGTCAGAGCTTTGTCCGTAGA | -0.547 | -0.56 | -0.429 | -0.512 | -0.588 | -0.568 | -1.55 | -0.786 | -1.61 | -0.843 | -1.01 | -0.327 | -0.892 | -1.25 | -0.791 | -0.547 | -0.9 | -0.547 | -1.22 | 0.845 |
| GTGACTGGGGCAAAGCAGGTTACCATAAGGTTGG | 0.845 | 0.956 | 0.27 | 0.924 | -0.272 | 2.5 | 2.32 | 2.83 | 0.397 | 1.36 | 4.87 | 5.02 | 1.15 | 0.645 | 0.994 | 0.926 | -0.0315 | 1.99 | -0.0502 | 1.14 |
| TCGTGTAGATCAACAGGAGGTTAAGAAAGATCGA | -0.127 | 1.13 | 0.0557 | 0.789 | -0.51 | 1.22 | -0.0865 | 1.04 | 1.84 | 1.52 | 0.943 | 0.0646 | 0.363 | -0.42 | 0.211 | 0.488 | -0.663 | 1.06 | -0.074 | 0.441 |
| GCTTGTACATCAAGGTTAAGAAAGACTAAGCTAA | 0.247 | 0.691 | -0.229 | 0.559 | -0.133 | 0.96 | 0.118 | 0.299 | -0.184 | 0.084 | -0.0633 | 0.772 | 0.219 | -0.0385 | 0.116 | 0.266 | -0.152 | 0.856 | 0.262 | 0.882 |
| TTACCAAGGTGAAGGTCGTTGCTCCCTCTGTAGA | 2.26 | 1.91 | 0.0546 | 1.46 | -0.474 | 2.7 | 2.96 | 4.34 | 2.21 | 3.83 | 2.04 | 3.56 | -0.269 | 0.0241 | 1.17 | 1.46 | 0.225 | 1.65 | -0.269 | 2.39 |
| CGAACTGGGTCAGAACAGGACAGTGAAGGATGAT | 0.455 | 0.381 | -0.423 | 0.0427 | -0.721 | 2.66 | 4.95 | 3.9 | 1.63 | 3.42 | 6.73 | 6.56 | 2.09 | 2.05 | 0.887 | 1.06 | -0.389 | 1.31 | 0.0168 | 2.23 |
| TCATATAGGTGAATGCTAGGTGAAAGTCCGATCT | 1.13 | 0.917 | -0.0779 | 0.789 | -0.221 | 2.55 | 2.75 | 3.13 | 3.54 | 3.07 | 6.19 | 5.78 | 1.9 | 1.82 | 1.06 | 0.532 | -0.173 | 1.33 | 0.882 | 1.22 |
| CCTAGCAGGCCAATCTGGGTTACTCAAGGCTTGA | 0.0367 | -0.0703 | -0.681 | -0.364 | -1.09 | 1.18 | 0.194 | 0.0942 | -1.01 | -0.507 | 3.14 | 3.29 | -0.813 | -1.24 | -0.705 | -0.391 | -0.895 | -0.308 | -0.89 | 0.268 |
